In assay [1] the test system is TRPC4 beta (transient receptor potential cation channel C4), mouse. The assay can be described thus: activators of mouse TRPC4 channel, confirmation, cell-based, Fluo4 calcium, HEK293 TRPC4beta/mu-opioid, duplicates, 10 µM (AID 2426;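 active = fluorescence ratio normalized to control raised more than 50% in primary screen plus both repeat runs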). The conditions noted are these: Fluo4 calcium fluorescence, at 10 µM; hits give high values.
In assay [2] the test system is transient receptor potential cation channel C4 beta (TRPC4), mouse. Kind of assay: activators of mouse TRPC4 channel, confirmation, cell-based, second round, Fluo4, HEK293 TRPC4beta/mu-opioid, 1 µM (AID 2461;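 active = primary screen active and over 50% activation in each of two duplicate runs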). The following applies: Fluo4 calcium fluorescence, at 1 µM; hits give high values.
Assay [3] has as its system TRPC4 (transient receptor potential cation channel C4 beta), mouse. Kind of assay: positive allosteric modulators of mouse TRPC4, confirmation, cell-based, second round, Fluo-4, HEK293 TRPC4beta/mu-opioid, 1 µM (AID 2554;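 active = primary screen hit whose fluorescence ratio, in both repeats, exceeds the weak agonist control mean by 3 SD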). The conditions noted are these: DAMGO EC20, Fluo-4 calcium flux, at 1 µM; hits give high values. In general terms: A change in cytosolic calcium serves as a functional read-out for many receptors and channels.

Assay [4] deals with TRPC4 beta (transient receptor potential cation channel C4), mouse. The assay can be described thus: positive allosteric modulators of mouse TRPC4, confirmation, cell-based, Fluo-4, HEK293 TRPC4beta/mu-opioid (AID 2555;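 active = primary screen hit whose calcium fluorescence ratio, in both repeats, exceeds the weak agonist control mean by 3 SD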). The conditions noted are these: DAMGO EC20, Fluo-4 calcium flux, at 10 µM; hits give high values.
Assay [5] has as its target Short transient receptor potential channel 4 (Mus musculus) (UniProt Q9QUQ5). The assay can be described thus: inhibitors of mouse TRPC4 channel, confirmation, cell-based, Fluo4, HEK293 TRPC4beta/mu-opioid (AID 2636;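 active = calcium signal cut by more than 3 SD below the full-agonist control yet still positive, in both repeats and the earlier primary screen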). The following applies: DAMGO, Fluo4 calcium flux, at 10 µM; hits give high values.
Assay [6] shares this target. Kind of assay: inhibitors of mouse TRPC4 channel, confirmation, cell-based, second round, Fluo4, HEK293 TRPC4beta/mu-opioid, 1 µM (AID 2637;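 active = calcium signal ratio cut to more than 3 SD under the fully stimulated control mean yet still positive, in both repeats and the primary screen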). The following applies: Fluo4 calcium flux, DAMGO, at 1 µM; hits give high values.
The target is the same in assay [7]. The assay can be described thus: mouse TRPC4 channel activators, dose response, cell-based, HEK293 TRPC4/mu-opioid, Fluo-4 calcium (AID 434937;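 active = primary screen activator hit with a dose response curve and TRPC4 channel activation at any tested dose; inactive = no activation, no dose response, or not a primary hit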).
The target is the same in assay [8]. The assay can be described thus: TRPC4 positive allosteric modulators, dose response, cell-based, HEK293 TRPC4/mu-opioid, Fluo-4 calcium, EC20 DAMGO (AID 434941;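 active = earlier screen potentiator hit that boosts the TRPC4 ion channel at some dose, with a dose response; inactive = no potentiation, no dose response, or not a prior hit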;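 also: calcium entry triggered by an EC20 dose of DAMGO at the co-expressed mu-opioid receptor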).
For assay [9] the target is unchanged. The assay can be described thus: mouse TRPC4 channel inhibitors, dose response, cell-based, HEK293 TRPC4/mu-opioid, Fluo-4 calcium (AID 434942;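 active = primary screen inhibitor hit that blocks the TRPC4 channel at some tested dose, yielding a dose curve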).
Assay [10] concerns the target Short transient receptor potential channel 6 (Mus musculus) (UniProt Q61143). Kind of assay: inhibition of mouse TRPC6 channel, confirmation, selectivity assay for TRPC4 inhibitor project, cell-based, HEK293, membrane potential dye, duplicate (AID 434948;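 active = active in primary screen and both duplicates, each dropping signal beyond three positive-control SD with fluorescence still positive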). The conditions noted are these: HEK293 TRPC6, membrane potential dye fluorescence, at 10 µM, stimulated with maximal-effect acetylcholine; hits give high values.

Assay [11] has the same target. Kind of assay: activation of mouse TRPC6 channel, confirmation, selectivity assay for TRPC4 activator project, cell-based, HEK293, membrane potential dye, duplicate (AID 434950;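 active = membrane potential signal rise above negative control mean plus 3 SD in both duplicates, also active in the earlier TRPC4 screen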;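 as to activation: 0% = buffer only wells and 100% = acetylcholine maximal-effect wells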). The conditions noted are these: HEK293 TRPC6, membrane potential fluorescence, at 10 µM; hits give high values.
For assay [12] the target is unchanged. The assay can be described thus: TRPC6 potentiation by TRPC4 potentiator hits, confirmation, selectivity assay for TRPC4 potentiator project, HEK293 cells, membrane potential dye, duplicate (AID 434952;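 active = compound raising the membrane signal above positive-control mean plus 3 SD in both repeats, and a primary screen hit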). The conditions noted are these: HEK293 TRPC6, membrane potential dye fluorescence, at 10 µM, maximal acetylcholine added after compound; hits give high values.

The target of assay [13] is Short transient receptor potential channel 4 (Mus musculus) (UniProt Q9QUQ5). The assay can be described thus: calcium flux activators in TRPC4/5HT1a cells, counter-screen for TRPC4 activator project, cell-based, second counter screen, HEK293 TRPC4/5HT1a, Fluo-4 (AID 434977;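 active = calcium signal rise above buffer-control mean plus 5 SD in both duplicates, and also a hit in the primary screen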). The following applies: Fluo-4 calcium flux, at 10 µM; hits give high values.
Assay [14] can be described thus: calcium flux inhibitors in TRPC4/5HT1a cells, confirmation, counter-screen for TRPC4 inhibitor project, cell-based, second counter screen, HEK293 TRPC4/5HT1a, Fluo-4 (AID 434978;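 active = primary screen active whose calcium signal fell more than 3 SD beyond the full-serotonin control mean in both duplicate plates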;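 as to outcome: serotonin given first at submaximal then at maximal dose after compound preincubation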). The conditions noted are these: Fluo-4 calcium flux, at 10 µM, serotonin added to trigger calcium flux; hits give high values.
The subject of assay [15] is TRPC4 (mouse), co-expressed with 5HT1a in HEK293. The assay can be described thus: calcium flux potentiators in TRPC4/5HT1a cells, confirmation, counter-screen for TRPC4 potentiator project, cell-based, second counter screen, HEK293 TRPC4/5HT1a, Fluo-4 (AID 434979). The following applies: Fluo-4 calcium flux, at 10 µM, serotonin added at its EC20 dose; hits give high values.

A short description of assay [16]: calcium flux activation in mu-opioid HEK293 cells, confirmation, counter-screen for TRPC4 activator project, cell-based, HEK293 mu-opioid receptor line (AID 449723;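 active = hit in primary screen, with calcium signal over 5 SD above buffer well mean in both duplicates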;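 also: counter screen cells carry the mu-opioid receptor alone and lack TRPC4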). The conditions noted are these: Fluo-4 calcium fluorescence, at 10 µM; hits give high values.
Assay [17] can be described thus: calcium flux enhancement in mu-opioid HEK293 cells, confirmation, counter-screen for TRPC4 allosteric potentiator project, cell-based, HEK293 mu-opioid receptor line (AID 449724;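 active = calcium signal rise more than 3 SD above the low-dose agonist control mean, in both duplicate plates and the primary screen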;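 also: HEK293 cells carrying mu-opioid receptor only with no TRPC4 channel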). The conditions noted are these: Fluo-4 calcium flux, at 10 µM, compound added before EC20 DAMGO stimulus; hits give high values.

For part of these data: Entries with a potency or affinity are not part of this list. Calls of active or inactive are those of the source.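 The calls were made as follows, unless noted: active = signal rise over 3 SD above mean of control wells given weak agonist, in both repeats and first screen; inactive = the rest.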

A word on the inhibition: it is the drop in the measured response relative to a control, in per cent.

Sequence of Short transient receptor potential channel 6 (Mus musculus) (Q61143 whole entry, looked up): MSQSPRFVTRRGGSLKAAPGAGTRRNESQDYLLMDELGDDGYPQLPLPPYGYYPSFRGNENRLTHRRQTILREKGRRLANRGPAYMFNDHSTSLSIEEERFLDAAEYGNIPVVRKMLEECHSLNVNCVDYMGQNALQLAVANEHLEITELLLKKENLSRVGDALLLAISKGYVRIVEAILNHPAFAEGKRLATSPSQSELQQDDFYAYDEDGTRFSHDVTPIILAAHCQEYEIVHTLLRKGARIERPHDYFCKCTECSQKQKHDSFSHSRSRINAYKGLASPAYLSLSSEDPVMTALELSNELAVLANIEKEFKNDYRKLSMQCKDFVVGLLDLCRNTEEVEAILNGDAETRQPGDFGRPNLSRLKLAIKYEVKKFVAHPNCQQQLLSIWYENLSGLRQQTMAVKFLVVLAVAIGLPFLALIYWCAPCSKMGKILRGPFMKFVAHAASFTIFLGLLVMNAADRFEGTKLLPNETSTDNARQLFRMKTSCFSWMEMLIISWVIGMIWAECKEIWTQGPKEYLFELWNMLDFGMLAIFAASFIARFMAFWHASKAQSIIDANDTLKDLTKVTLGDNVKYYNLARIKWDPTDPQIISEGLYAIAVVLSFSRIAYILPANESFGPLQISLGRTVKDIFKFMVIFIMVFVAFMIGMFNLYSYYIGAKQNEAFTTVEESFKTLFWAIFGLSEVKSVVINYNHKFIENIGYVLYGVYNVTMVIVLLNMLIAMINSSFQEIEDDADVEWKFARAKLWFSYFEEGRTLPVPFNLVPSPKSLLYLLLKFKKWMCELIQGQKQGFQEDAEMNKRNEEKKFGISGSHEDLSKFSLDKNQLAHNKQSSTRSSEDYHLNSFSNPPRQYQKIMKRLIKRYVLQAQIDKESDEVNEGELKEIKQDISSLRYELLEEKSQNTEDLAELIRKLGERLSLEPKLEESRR
Sequence of Short transient receptor potential channel 4 (Mus musculus) (Q9QUQ5 whole entry, looked up): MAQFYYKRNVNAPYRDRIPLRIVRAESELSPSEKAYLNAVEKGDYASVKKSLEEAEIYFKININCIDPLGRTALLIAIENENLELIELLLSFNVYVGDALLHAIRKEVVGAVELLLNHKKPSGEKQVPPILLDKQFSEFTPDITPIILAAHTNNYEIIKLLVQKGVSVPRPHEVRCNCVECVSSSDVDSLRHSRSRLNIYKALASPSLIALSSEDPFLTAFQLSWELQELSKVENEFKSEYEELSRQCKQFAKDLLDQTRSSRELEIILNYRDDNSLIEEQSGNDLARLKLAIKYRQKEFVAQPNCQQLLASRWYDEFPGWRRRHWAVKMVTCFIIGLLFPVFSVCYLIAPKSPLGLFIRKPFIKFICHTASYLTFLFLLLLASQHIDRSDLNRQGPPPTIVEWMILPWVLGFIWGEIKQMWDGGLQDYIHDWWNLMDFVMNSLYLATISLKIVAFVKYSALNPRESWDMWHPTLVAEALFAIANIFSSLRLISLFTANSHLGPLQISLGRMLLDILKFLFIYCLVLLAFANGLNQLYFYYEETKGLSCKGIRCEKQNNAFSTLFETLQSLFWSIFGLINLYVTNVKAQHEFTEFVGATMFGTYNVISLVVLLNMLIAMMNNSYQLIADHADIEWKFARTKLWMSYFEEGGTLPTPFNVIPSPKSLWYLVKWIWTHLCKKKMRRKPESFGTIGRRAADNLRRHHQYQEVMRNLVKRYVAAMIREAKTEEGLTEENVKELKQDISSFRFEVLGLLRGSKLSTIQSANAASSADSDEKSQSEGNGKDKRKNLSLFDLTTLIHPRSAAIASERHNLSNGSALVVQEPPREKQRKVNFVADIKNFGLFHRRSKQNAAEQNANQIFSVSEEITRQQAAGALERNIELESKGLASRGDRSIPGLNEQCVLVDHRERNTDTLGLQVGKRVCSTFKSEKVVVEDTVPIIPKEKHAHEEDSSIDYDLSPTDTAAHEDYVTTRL

As to `CCOC(=O)C1=NNC(C(=O)c2ccc(Cl)cc2)C1c1ccc(OC)cc1` (stereo not given), the outcome in assay [1], in [2], in assay [3], in [4], in assay [5] and in assay [6] was inactive. The result in assay [7], in [8], in assay [9], in [10], in assay [11] and in assay [12] was inactive. In addition, the outcome in [13], in assay [14], in [16] and in assay [17] was inactive. For the same compound, the potentiation in [15] was 8.48% (active).

For `Cc1ccc(C2(CCNC(C)c3cccs3)CCOC(C(C)C)C2)cc1` (stereo not given), the outcome in [1], in [2], in [3], in assay [4], in [5] and in [6] was inactive. The outcome in assay [7], in assay [8], in assay [9], in assay [10], in [12] and in assay [13] was inactive. The result in assay [14], in assay [15], in assay [16] and in [17] was inactive. The activation in assay [11] was 69% (active).

Consider `CC(C)Oc1cc(N)c(Cl)cc1Cl`, for which the result in assay [1], in assay [2], in assay [3], in assay [4], in assay [5] and in assay [6] was inactive. For the same compound, the outcome in [7], in assay [8], in assay [9], in assay [10], in [11] and in [12] was inactive. Further, the outcome in [13], in assay [14], in assay [15], in assay [16] and in [17] was inactive.

Take `CCOC(=O)C(CCCCCOc1ccc([N+](=O)[O-])cc1)C(=O)OCC`: the outcome in assay [1], in [2], in assay [3], in assay [5], in [6] and in assay [7] was inactive. Also, the result in [8], in assay [9], in assay [10], in assay [11], in assay [12] and in assay [13] was inactive. The result in assay [14], in [15], in [16] and in assay [17] was inactive. Also, in assay [4], the potentiation is 10% (active).

Turning to `CC1(C)Cc2nc3oc4c(=O)n(CC(=O)Nc5ccccc5)cnc4c3cc2CO1`, the outcome in [1], in assay [2], in assay [3], in assay [4], in assay [5] and in [6] was inactive. The outcome in [7], in assay [8], in assay [9], in assay [10], in assay [11] and in assay [12] was inactive. Also, the outcome in assay [13], in assay [14], in [15], in [16] and in [17] was inactive.

For `COc1ccc(NC(C)=O)cc1NC(C)C(=O)Nc1cc(C(F)(F)F)ccc1N1CCOCC1` (stereo not given), the outcome in assay [1], in assay [2], in [3], in assay [4], in [5] and in assay [6] was inactive. The result in [7], in assay [8], in assay [9], in [10], in assay [11] and in [12] was inactive. For the same compound, the outcome in [13], in assay [14], in assay [16] and in assay [17] was inactive. Moreover, the potentiation in assay [15] was 14.5% (active).

Consider `NC(=O)c1nsc(C(=O)N(Cc2ccco2)C(C(=O)NCc2ccccc2)c2ccc(O)cc2)c1N` (stereo not given), for which the outcome in [1], in [2], in assay [3], in assay [4], in [6] and in assay [7] was inactive. Also, the result in assay [8], in [9], in [10], in assay [11], in [12] and in [13] was inactive. The result in assay [15], in assay [16] and in assay [17] was inactive. Moreover, the inhibition in assay [5] was 72% (active); in [14], 40% (active).

For the compound `CCOC(=O)C(=NC1CCS(=O)(=O)C1)NNc1ccccc1Cl` (stereo not given), the outcome in assay [1], in [2], in assay [3], in assay [5], in assay [6] and in assay [7] was inactive. Moreover, the outcome in [8], in assay [9], in assay [10], in assay [11], in assay [12] and in [13] was inactive. In addition, the outcome in assay [14], in assay [16] and in assay [17] was inactive. Further, the figures for the potentiation in assay [4] and in [15] were 85% (active) and 64.7% (active), respectively.

With `CCOC(=O)C1CCN(c2nc3ccccc3nc2C(C#N)C(=O)OCCOC)CC1` (stereo not given), the result in assay [1], in assay [2], in assay [3], in [4], in assay [5] and in [6] was inactive. The outcome in [7], in [8], in assay [9], in assay [10], in assay [11] and in assay [12] was inactive. The outcome in assay [13], in [14], in [15], in assay [16] and in assay [17] was inactive.

As to `O=[N+]([O-])c1ccc2c(c1)C=C1CCCCC1(N1CCCC1)O2` (stereo not given), the result in [1], in assay [2], in [3], in assay [4], in [5] and in [6] was inactive. In addition, the outcome in [7], in assay [8], in [9], in [10], in assay [11] and in assay [12] was inactive. For the same compound, the result in assay [13], in [14], in assay [15], in assay [16] and in assay [17] was inactive.

Take `c1ccc(-c2cnc(SCCN3CCOCC3)n2CC2CCCO2)cc1` (stereo not given): the outcome in assay [1], in assay [2], in assay [3], in [4], in assay [5] and in assay [6] was inactive. The result in assay [7], in [8], in [9], in assay [10], in assay [11] and in assay [12] was inactive. In addition, the outcome in [13], in assay [14], in [15], in assay [16] and in assay [17] was inactive.

Take `O=C1NC(c2ccccc2)=C(c2nc3ccccc3s2)C(c2ccccc2)N1` (stereo not given): the outcome in assay [1], in assay [2], in assay [3], in assay [5], in [6] and in assay [7] was inactive. For the same compound, the result in assay [8], in assay [9], in [10], in [11], in [12] and in [13] was inactive. Further, the outcome in assay [14], in assay [16] and in assay [17] was inactive. The values for the potentiation in assay [4] and in assay [15] were 14% (active) and 24.2% (active), respectively.

Turning to `Cc1ccc(Oc2ccccc2NC(=O)CSCC(=O)Nc2cc(C)on2)cc1`, the result in assay [1], in [2], in assay [3], in assay [4], in assay [6] and in assay [7] was inactive. In addition, the outcome in assay [8], in [9], in assay [10], in assay [11], in [12] and in assay [13] was inactive. The result in assay [15], in [16] and in assay [17] was inactive. In addition, the inhibition was 62% (active) in [5] and 35.3% (active) in [14].

As for `CN(Cc1ccccc1)Cc1nc2c(c(=O)n(C)c(=O)n2C)n1CCCc1ccccc1`, the outcome in assay [1], in assay [2], in assay [3], in assay [4], in assay [5] and in [6] was inactive. Besides, the result in [7], in assay [8], in assay [9], in assay [10], in [11] and in assay [12] was inactive. Further, the result in assay [13], in [14], in assay [16] and in [17] was inactive. In addition, the potentiation in assay [15] was 8.51% (active).

In the case of `CC1=C(C(=O)NCCN2CCN(C)CC2)C2(CCC(C)CC2)OC1=O` (stereo not given), the outcome in assay [1], in assay [2], in [3], in assay [4], in [5] and in assay [6] was inactive. Besides, the outcome in assay [7], in assay [8], in [9], in [10], in assay [11] and in assay [12] was inactive. In addition, the outcome in assay [13], in assay [14], in assay [15], in assay [16] and in [17] was inactive.
